Measured values from PubChem BioAssay (NCATS).
Several values for one entry are separate records, joined by “and”; a condition that tells them apart may be missing. Equal values may be shown once. Inconclusive results are not listed. A structure can be active in one record and inactive in another. Activity calls are given as the source filed them. Calls follow the shape of the dose curve; as a rule, active = well fitted inhibition curve with a large enough effect; inconclusive = small, poorly fitted or top-dose-only effect; inactive = flat fitted curve, though single readings scatter.

What was measured:
[1] = system: CRL-7250; assay: Cytotoxic Profiling of Annotated Libraries Using Quantitative High-Throughput Screening (AID 1296008); conditions: Five cell lines viability, CellTiter-Glo ATP luminescence, 48-72 h; max response: active compounds read low; also: potency is read from the fitted curve at half-maximal effect; as to max response: % is scaled to controls: 0 for no effect and ±100 for the full control effect
Method in brief: (§1)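 Cells exposed to compounds for 48 or 72 hr at 37 degrees Celsius. Viability read as ATP-coupled luminescence with CellTiter-Glo after 10 min at room temperature.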

[2] = system: HEK293; assay: as above; conditions: Five cell lines viability, CellTiter-Glo ATP luminescence, 48-72 h; max response: active compounds read low
Method in brief: as §1

[3] = system: HaCat; assay: as above; conditions: Five cell lines viability, CellTiter-Glo ATP luminescence, 48-72 h; max response: active compounds read low
Method in brief: as §1

[4] = system: KB-3-1; assay: as above; conditions: Five cell lines viability, CellTiter-Glo ATP luminescence, 48-72 h; max response: active compounds read low
Method in brief: as §1

[5] = system: NIH3T3; assay: as above; conditions: Five cell lines viability, CellTiter-Glo ATP luminescence, 48-72 h; max response: active compounds read low
Method in brief: as §1

[6] = system: HACAT; assay: qHTS assay to identify novel small-molecules to repurpose for Merkel cell carcinoma treatment (AID 1296009); conditions: MCC and control cell lines, CellTiter-Glo viability, 72 h; at 44.8 µM (top of the series) unless noted; also: potency is read from the fitted curve at half-maximal effect
Method in brief: (§2)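 Cells were incubated with compound for 72 hr at 37 degree celsius before CellTiter-Glo addition. Luminescence was normalized with no-cell wells as full cytotoxicity and DMSO as baseline.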

[7] = system: HEK293T; assay: as above; conditions: MCC and control cell lines, CellTiter-Glo viability, 72 h; at 44.8 µM (top of the series)
Method in brief: as §2

[8] = system: MCC-13; assay: as above; conditions: MCC and control cell lines, CellTiter-Glo viability, 72 h; series mostly up to 46 µM
Method in brief: as §2

[9] = system: MCC-26; assay: as above; conditions: MCC and control cell lines, CellTiter-Glo viability, 72 h; series mostly up to 46 µM
Method in brief: as §2

[10] = system: MKL-1; assay: as above; conditions: MCC and control cell lines, CellTiter-Glo viability, 72 h; series mostly up to 46 µM
Method in brief: as §2

[11] = system: MKL-2; assay: as above; conditions: MCC and control cell lines, CellTiter-Glo viability, 72 h; series mostly up to 46 µM
Method in brief: as §2

[12] = system: PAD; assay: qHTS profiling for inhibitors of Plasmodium falciparum proliferation (AID 504749);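 also: 0% = DMSO vehicle and full inhibition = artemisinin control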; conditions: P. falciparum in erythrocytes, SYBR Green DNA, 72 h; series mostly up to 28.7 µM
Method in brief: (§3)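 Readout was DNA-dye fluorescence from lysed cultures, ex 485/em 535 nm. Parasitized red cells had grown 72 h with compound; data scaled between 0.29 uM artemisinin and DMSO wells and corrected using vehicle-only plates.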

[13] = system: PC15; assay: as above; conditions: P. falciparum in erythrocytes, SYBR Green DNA, 72 h; series mostly up to 28.7 µM
Method in brief: as §3

[14] = system: PC26; assay: as above; conditions: P. falciparum in erythrocytes, SYBR Green DNA, 72 h; series mostly up to 28.7 µM
Method in brief: as §3

[15] = system: PC49; assay: as above; conditions: P. falciparum in erythrocytes, SYBR Green DNA, 72 h; series mostly up to 28.7 µM
Method in brief: as §3

[16] = system: SC27B; assay: as above; conditions: P. falciparum in erythrocytes, SYBR Green DNA, 72 h; series mostly up to 28.7 µM
Method in brief: as §3

[17] = system: TAB109; assay: as above; conditions: P. falciparum in erythrocytes, SYBR Green DNA, 72 h; series mostly up to 28.7 µM
Method in brief: as §3

[18] = system: TAB113; assay: as above; conditions: P. falciparum in erythrocytes, SYBR Green DNA, 72 h; series mostly up to 28.7 µM
Method in brief: as §3

[19] = system: TAB165; assay: as above; conditions: P. falciparum in erythrocytes, SYBR Green DNA, 72 h; series mostly up to 28.7 µM
Method in brief: as §3

[20] = system: W2; assay: as above; conditions: P. falciparum in erythrocytes, SYBR Green DNA, 72 h; series mostly up to 28.7 µM
Method in brief: as §3
Also: nearly all actives have a fitted effect of over 60% in size.

Nc1ncnc2c1ncn2[C@@H]1O[C@@H](CO)[C@H](O)[C@H]1O
inactive: outcome [1] | outcome [2] | outcome [3] | outcome [4] | max response [5] -24.9% | outcome [6] | outcome [7] | Potency [8] | Potency [9] | Potency [10] | Potency [11]

NCCS
inactive: outcome [12] | outcome [13] | Potency [14] | outcome [15] | Potency [16] | outcome [17] | Potency [18] | Potency [19] | Potency [20] | max response [1] -9.34% | outcome [2] | outcome [3] | max response [4] -0.944% and -2.01% | max response [5] 4.3% | outcome [6] | outcome [7] | Potency [8] | Potency [9] | Potency [10] | Potency [11]

CC=CC(=O)N(CC)c1ccccc1C
inactive: max response [1] -6.43% | outcome [2] | outcome [3] | max response [4] 2.01% | max response [5] 3.96% | outcome [6] | outcome [7] | Potency [8] | Potency [9] | Potency [10] | Potency [11]

CC(C)(C)COc1ccc(-n2cc(C(=O)O)cn2)cc1C#N
inactive: outcome [1] | max response [2] 3.28% | outcome [3] | max response [4] 7.58% | max response [5] 3.94% | outcome [6] | Potency [8] | Potency [9] | Potency [10] | Potency [11]

CN1C[C@H]2c3ccccc3Oc3ccc(Cl)cc3[C@@H]2C1
active: Potency [2] 10.6 µM
inactive: max response [1] -7.6% and -3.52% | outcome [3] | max response [4] -7.18% | max response [5] -1.33% and 3.58% | outcome [6] | Potency [8] | Potency [10] | Potency [11]

COc1ccc(-c2coc3cc(O)ccc3c2=O)cc1
inactive: outcome [1] | max response [2] -7.99% | outcome [3] | max response [4] 7.74% | max response [5] -7.78% | outcome [6] | Potency [8] | Potency [9] | Potency [10] | Potency [11]

CC=C(C)C(=O)O[C@H]1C(C)=C[C@]23C(=O)[C@@H](C=C(CO)[C@@H](O)[C@]12O)[C@H]1[C@@H](C[C@H]3C)C1(C)C
inactive: max response [1] 2.46% | outcome [3] | max response [4] -20.1% | max response [5] -20.8% | outcome [6] | Potency [8] | Potency [9] | Potency [10] | Potency [11]
active: Potency [2] 26.4 µM

CCn1cc(C(=O)O)c(=O)c2ccc(C)nc21
inactive: max response [1] 4.8% and -5.54% | outcome [2] | outcome [3] | max response [4] -12% and -6.11% | max response [5] -10.7% and -7.98% | outcome [6] | outcome [7] | Potency [8] | Potency [9] | Potency [10] | Potency [11]

C=C1C(=O)OC(CCCCCCCC)C1C(=O)O (centres undefined)
inactive: outcome [1] | outcome [2] | outcome [3] | max response [4] -17.3% | max response [5] 2.38% | outcome [6] | outcome [7] | Potency [8] | Potency [9] | Potency [10] | Potency [11]

COc1cccc([C@@H](C)NCCCc2ccccc2Cl)c1
inactive: outcome [1] | max response [2] 1.17% | outcome [3] | outcome [4] | outcome [5] | outcome [6] | Potency [8] | Potency [9] | Potency [10]

CC(=O)Oc1cc2c(s1)CCN(C(C(=O)C1CC1)c1ccccc1F)C2 (centres undefined)
inactive: max response [1] 4.12% | max response [3] 0.622% | max response [4] -10.7% | Potency [8] | Potency [9]
active: Potency [2] 2.96 µM | Potency [4] 4.69 µM | Potency [10] 11.8 µM | Potency [11] 10.5 µM

Cc1c[nH]c(C=C2C(=O)Nc3ccccc32)c1CCC(=O)O
inactive: outcome [3] | max response [4] -13.5% | max response [5] -18.5% | outcome [6] | Potency [8] | Potency [9] | Potency [10] | Potency [11]
active: Potency [1] 6.62 µM | Potency [2] 3.32 µM

CCOC(=O)O[C@]1(C(=O)OCCl)CC[C@@H]2[C@H]3CCC4=CC(=O)C=C[C@]4(C)[C@@H]3[C@@H](O)C[C@@]21C
inactive: outcome [12] | outcome [13] | Potency [14] | outcome [15] | Potency [16] | outcome [17] | Potency [18] | Potency [19] | outcome [1] | outcome [2] | outcome [3] | outcome [4] | outcome [5] | outcome [6] | outcome [7] | Potency [8] | Potency [9] | Potency [10] | Potency [11]

CCC(CC)[C@H](NC(C)=O)[C@@H]1[C@H](O)[C@@H](C(=O)O)C[C@@H]1N=C(N)N
inactive: max response [1] 2.58% | max response [2] -9.34% | outcome [3] | max response [4] 7.98% | outcome [5] | outcome [6] | Potency [8] | Potency [10] | Potency [11]

COc1ccc2c3c1OC1C[C@@H](O)C=C[C@@]31CCN(C)C2 (some centres undefined)
inactive: max response [1] -0.2% | max response [2] -3.03% | outcome [3] | max response [4] -3.8% | max response [5] 1.03% | outcome [6] | Potency [8] | Potency [9] | Potency [10] | Potency [11]
